Measured values published in PubChem BioAssay AID652015 (National Center for Advancing Translational Sciences (NCATS), 2013).
Inconclusive results are not listed. The source made the active and inactive calls. Calls follow the shape of the dose curve; as a rule, active = well fitted inhibition curve with a large enough effect; inconclusive = small, poorly fitted or top-dose-only effect; inactive = no such curve, though single readings can be large or run the other way.

The compounds below were run against Coelenterazine h 2-monooxygenase (Renilla reniformis) (UniProt P27652) (assay: qHTS Assay for Inhibitors of Sea Pansy Luciferase from the GSK Published Protein Kinase Inhibitor Set). Conditions: purified Renilla luciferase, luminescence; series mostly up to 57.5 µM.
Outline: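 qHTS (roughly 60 uM down to 300 pM) against 1 nM Renilla luciferase, substrate coelenterazine h 5 uM, Tris acetate pH 7.5 buffer with NaCl, Tween-20 and BSA. Luminescence measured after an average 2 min incubation.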

Chain of Coelenterazine h 2-monooxygenase (Renilla reniformis) (P27652 whole entry, looked up): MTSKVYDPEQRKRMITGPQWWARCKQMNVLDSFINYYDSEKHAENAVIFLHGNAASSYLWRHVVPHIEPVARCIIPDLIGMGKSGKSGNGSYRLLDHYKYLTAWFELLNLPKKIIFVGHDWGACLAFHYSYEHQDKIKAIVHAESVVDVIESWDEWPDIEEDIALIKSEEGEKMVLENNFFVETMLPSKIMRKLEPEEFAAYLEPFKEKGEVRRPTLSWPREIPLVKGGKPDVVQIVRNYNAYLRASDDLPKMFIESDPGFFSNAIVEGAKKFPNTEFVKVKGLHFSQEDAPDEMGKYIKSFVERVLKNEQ

Potency, inactive:
CCn1c(-c2nonc2N)nc2cncc(C(=O)N3CCNCC3)c21
COc1cccc(-n2ncc3c(NN=Cc4ccc(S(C)(=O)=O)cc4)ncnc32)c1
c1ccc(-c2[nH]ncc2-c2ccnc(-c3ccc(OCCN4CCOCC4)cc3)c2)nc1
Nc1nccc(-c2c(-c3ccc(F)cc3)nn3cc(C(F)(F)F)ccc23)n1
N#Cc1ccc2c(-c3ccnc(NC4CC4)n3)c(-c3ccc(F)cc3)nn2c1
Cc1cc(O)cc(C)c1C=Cc1cncc(C(N)=O)c1
COc1ccc(CNC(=O)c2ccc(-c3cc(-c4nnc(C)o4)ccc3C)cc2)cc1
N#Cc1cccc(Nc2nccc(-c3cnn4ncccc34)n2)c1
CCN1CCC(C(=O)Nc2n[nH]c3nnc(-c4cccc(F)c4F)cc23)CC1
Cc1cccc(Nc2ncc(-c3ccccc3)o2)c1
COC(=O)Nc1nc2ccc(Sc3ccc(NC(=O)Nc4cc(C(F)(F)F)ccc4F)cc3)cc2[nH]1
O=C(Nc1n[nH]c2nc(-c3ccco3)c(Br)cc12)C1CC1
CS(=O)(=O)Nc1cccc(-c2ccc3c(NC(=O)C4CC4)n[nH]c3c2)c1
COc1cc(Nc2ncc3c(C)nc(-c4cccc(Oc5ccccc5)c4)n3n2)cc(OC)c1OC
COC(=O)Nc1nc2ccc(Oc3ccc(NC(=O)Nc4cc(C(F)(F)F)ccc4F)cc3)cc2s1
Cc1nnc(-c2ccc(C)c(-c3ccc(C(=O)NCc4ccc(Cl)cc4)cc3)c2)o1
